This note sets out measurements from PubChem BioAssay (Tox21).

Molecules are shown by their SMILES. Results filed as inconclusive are left out. Active and inactive are the calls of the source. The call rests on the fitted dose curve; in most records, active means well fitted cell-killing curve with a large enough effect in the repeat runs; inconclusive means weak or mixed curves; inactive means flat fitted curve, though single readings scatter.
On the % scale 0 is the no-effect control and ±100 the full control effect.

The nature of this test: qHTS RealTime-Glo MT Cell Viability Assay in HepG2 cells - 24 hour (AID 1224867). Further: nearly all actives have a fitted effect of over 50% in size. The conditions noted are these: RealTime-Glo luminescence; series mostly up to 76.8 µM. The text has this: U.S. Tox21 Program National Center for Advancing Translational Sciences [NCATS] NIH Chemical Genomics Center [NCGC] U.S. Environmental Protection Agency [EPA] National Institutes of Environmental Health Sciences [NIEHS] National Toxicology Program [NTP] U.S. Food and Drug Administration [FDA] Tox21 Assay Overview: Measure of cell viability is critical in the cell-base assay. Analysis of cell viability is necessary for the characterization of cell responses to cytotoxic drugs and environmental stress. A RealTime-Glo MT Cell Viability Assay to monitor cell viability in real time of continues cell culture during 40 hours of compound treatment was used to screen Tox21 10K library compounds in HepG2 cells. The RealTime-Glo MT Cell Viability Assay is a nonlytic, homogeneous, bioluminescent method to measure cell viability in real time using a simple, plate-based method. The assay involves adding NanoLuc luciferase and a cell-permeant prosubstrate to cells in culture. Viable cells reduce the proprietary prosubstrate to generate a substrate for NanoLuc luciferase. This substrate diffuses from cells into the surrounding culture medium, where it is rapidly used by the NanoLuc Enzyme to produce a luminescent signal. The signal correlates with the number of viable cells, making the assay well suited for cytotoxicity studies.
Tox21 Assay Protocol Summary: The mixture of HepG2 cell suspension and reagents were dispensed at 600cells/6 ul/well in 1536-well tissue culture treated black solid bottom plates using a Multidrop dispenser. After the assay plates were incubated at a 37 C/5% CO2 incubator for 5 hours, 23 nL of compounds dissolved in DMSO, positive and negative controls was transferred to the assay plate by a pintool work station. The plates were incubated at 37 C for 40 hours. The luminescence intensity were measured at 0h, 8h, 16h, 24h, 32h and 40h time points using ViewLux plate reader during compound treatment.
(In general: In qHTS, concentration-response curves come from the screen itself.)
As for `CC(C)C(=O)OCc1cccc(OC(=O)[C@@H]2N3C(=O)[C@@H](NC(=O)Cc4ccccc4)[C@H]3SC2(C)C)c1`, the outcome was inactive.

Turning to `CCN1CCc2nc(N)oc2CC1`, the compound was classed as inactive. Still for that read-out and setting: next, `CCCCCCCCSCC`: “inactive”. Take `CN1CCN(CC(=O)N2c3ccccc3C(=O)Nc3cccnc32)CC1`: the activity change, negative = cytotoxicity is 0.294% [at 6.97 µM] (inactive). `CC(C)CC(C)CC(C)CC(C)COC(=O)c1ccccc1C(=O)OCC(C)CC(C)CC(C)CC(C)C` (stereo not given): the compound was classed as inactive. The same measure, in the same setting: next, `C[C@@H]1O[C@@H](O[C@@H]2[C@@H](O)[C@H](OCCc3ccc(O)c(O)c3)O[C@H](CO[C@@H]3O[C@H](CO)[C@@H](O)[C@H](O)[C@H]3O)[C@H]2OC(=O)/C=C/c2ccc(O)c(O)c2)[C@H](O)[C@H](O)[C@H]1O`: “inactive”; `NS(=O)(=O)c1cc2c(cc1Cl)CN(C1CCCCC1)C2=O`: “inactive”.

With `Nc1ccc2cc(S(=O)(=O)O)cc(O)c2c1`, the compound was classed as inactive. On the same count and under the same terms, next, `BrCc1cccc(Oc2ccccc2)c1`: “inactive”; `CC(C)=O`: “inactive”; `COc1ccc2c(c1OC)C(=O)O[C@@H]2[C@H]1c2c(cc3c(c2OC)OCO3)CCN1C`: “inactive”. Turning to `CCCCOCCOC(=O)COc1nc(Cl)c(Cl)cc1Cl`, the compound was called inactive. On the same count and under the same terms, the result for `CCCCNc1ccc(C(=O)OCCN(C)C)cc1` reads “inactive”; that for `CC(COC(C)(C)C)OCCCO` (stereo not given), “inactive”. The same measure, in the same setting: next, `ClCCCl`: “inactive”; `CC(C)c1ccc2cc(C(C)C)ccc2c1`: “inactive”; `Cc1ccccc1N=O`: “inactive”. Same read-out and setting: next, `O=C(O)c1cc(Br)c(O)c(Br)c1`: “inactive”; `CC(C)(C)c1cc(CCC(=O)NN)cc(C(C)(C)C)c1O`: “inactive”. Regarding `CC1(CO)CN(c2ccccc2)NC1=O` (stereo not given), the call was inactive. On the same count and under the same terms, the result for `COC(=O)CCc1ccc(OCC(O)CNC(C)C)cc1` (stereo not given) reads “inactive”; that for `CN(C)CCOCCO`, “inactive”; that for `O=C1c2ccccc2C(=O)c2cc(S(=O)(=O)O)ccc21`, “inactive”. For `Cc1cc(C(C)(C)C)c(O)c(C)c1CC1=NCCN1`, the result was inactive. For the compound `Oc1cn2c(n1)Nc1ccc(Cl)c(Cl)c1C2`, the activity change, negative = cytotoxicity is -0.765% [at 15.8 µM] (inactive).

As for `Cc1cc(NC(=O)C2=C(O)c3ccccc3S(=O)(=O)N2C)no1`, the compound was called inactive. Regarding `COC(=O)CCCCCCCC(=O)OC`, the outcome was inactive. For `COc1ccc(Br)c(C)c1`, the call was inactive. Still for that read-out and setting: next, `CN(C)C(=O)CNC(=O)Cc1ccccc1`: “inactive”; `C[C@@H](Oc1ccc(CNC(=O)c2cccnc2Oc2ccc3c(c2)OCO3)c(F)c1)C(=O)O`: “inactive”. The same measure, in the same setting: next, `Cc1[nH]cnc1-c1ccc(Cl)cc1`: “inactive”; `CCC(C=O)CC`: “inactive”. The same measure, in the same setting: next, `CC(=O)N[C@@H](CCC(=O)O)C(=O)O`: “inactive”; `O=P(O)(O)OP(=O)(O)O`: “inactive”; `CC(C)(C)OC(=O)c1ccc(O)cc1`: “inactive”.

For `CC1COc2ccccc2N1` (stereo not given), the compound was called inactive.

`C=COCCOCCOCCOC=C`: the call was inactive. As for `COP(=O)(OC)OC(c1ccc(Cl)cc1)P(=O)(OC)OC` (stereo not given), the result was inactive. For `O=C1CCCC(=O)O1`, the compound was classed as inactive. As to `O=C(O)C(=O)Cc1ccccc1`, the compound was called inactive.
